For 99 compounds, displacement results are on record in PubChem BioAssay AID1240 (Sanford-Burnham Center for Chemical Genomics, 2008).

The structures appear in SMILES notation. Hit rate of the full screen: of about 50,000 compounds, about 800 (1.6%) showed an effect of 50% or more. Many of the other results were omitted from the sample, so strong results are more common in it than they were.

The target in the experiment is Bcl-2-like protein 10 (Homo sapiens) (UniProt Q9HD36). The experiment is described as follows: Phenotype converters, Bcl-B/TR3 peptide binding displacement, primary biochemical FP (AID 1240).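 Also: 0% = Bcl-B with tracer peptide and DMSO and 100% = tracer peptide lacking Bcl-B.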 The conditions noted are these: GST-Bcl-B / FITC-TR3 peptide fluorescence polarization; stronger effect = higher value; compound at 3.75 mg/L.
Bcl-2-like protein 10 (Homo sapiens), sequence (Q9HD36 whole entry, looked up): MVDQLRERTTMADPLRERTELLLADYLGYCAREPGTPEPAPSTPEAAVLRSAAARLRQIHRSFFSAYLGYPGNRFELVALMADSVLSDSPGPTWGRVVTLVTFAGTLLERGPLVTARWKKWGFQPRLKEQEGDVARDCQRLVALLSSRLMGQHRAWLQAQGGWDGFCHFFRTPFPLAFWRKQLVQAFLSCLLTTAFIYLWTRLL
For `COc1ccccc1CNC(=O)C/C(C)=N/NC(=O)C(=O)NC(C)C`, the displacement is -14.6%.

Regarding `CC(=O)Nc1ccccc1NC(=O)c1ccc(Cl)cc1`, the displacement was 11.4%.

Turning to `COc1cccc(-n2c(O)c(C=Nc3cccc(Cl)c3)c(=O)[nH]c2=O)c1`, the displacement is -3.7%. Take `COc1ccc2c(c1)C1C=CCC1C(c1cccc([N+](=O)[O-])c1)N2` (centres undefined): the displacement amounted to -2.3%. For `COc1ccccc1CC(=O)N1CCN(c2ccc([N+](=O)[O-])cc2)CC1`, the displacement was 11.9%.

Consider `O=C(c1ccc(N2CCN(C(=O)c3ccccc3F)CC2)cc1)c1cccc(F)c1`, for which the displacement worked out at -53.4%.

With `Cc1ccc(-c2csc(NC(=O)c3sc4ccccc4c3Cl)n2)c(C)c1`, the displacement is 2.6%. In the case of `COc1cc2c(cc1NS(=O)(=O)c1ccc([N+](=O)[O-])cc1)oc1ccccc12`, the displacement is -2.9%. The result for `CCCOc1cccc(NC(=O)c2c(-c3ccccc3)noc2C)c1` reads -5.5%; that for `Cc1ccc(-c2csc(/C(C#N)=C/c3sccc3C)n2)c(C)c1`, 69.3%; that for `CCC1S/C(=N/N=C/c2ccc3c(c2)OCO3)NC1=O` (centres undefined), -13.8%. The result for `CCN1C(=O)c2cccc3c(NC(=O)c4ccc(S(=O)(=O)N5CCCCCC5)cc4)ccc1c23` reads 88.2%; that for `CC1=C(C(=O)OC(C)C)C(c2ccc(F)cc2)C(C(=O)OC(C)C)=C(C)N1`, 54.7%; that for `O=C(Oc1ccc2ccccc2c1)c1cc([N+](=O)[O-])ccc1Cl`, -0.9%. The result for `CCOC(=O)c1c(NC(=O)c2ccc(C(=O)c3ccccc3)cc2)sc2c1CCC2` reads 10.7%. Regarding `Cc1ccc(CN2CCN(/N=C\c3cc(Br)ccc3O)CC2)cc1`, the displacement stood at -6%.

For `Cc1cc(C)cc(N2C(=O)NC(=O)/C(=C\c3ccsc3)C2=O)c1`, the displacement amounted to -7.8%. The result for `CCn1nnnc1-c1ccc(OC)c(S(=O)(=O)Nc2ccc(Br)cc2)c1` reads 58.3%; that for `C=CCOc1ccc(/C=c2/sc3n(c2=O)C(c2ccc(OC)c(OC)c2)C(C(=O)OC)=C(C)N=3)cc1` (centres undefined), 106%; that for `COc1cc(C(=O)NN2C(=O)/C(=C/c3ccc(OC)c(OC)c3)SC2=S)ccc1O`, -28.1%. As to `CC(=O)OC1(C#CCl)CCCCC1`, the displacement is -8.7%. Regarding `O=C(Nc1nc(-c2ccc(F)cc2)cs1)c1ccccc1[N+](=O)[O-]`, the displacement is 8.9%. Regarding `Cn1c(=O)cc(-c2ccccc2)c2ccccc21`, the displacement is 7.4%. Take `COc1ccc(-n2cnc3cc(NS(=O)(=O)c4ccc(C)cc4)ccc32)cc1`: the displacement amounted to -1.2%. On to `CCOc1c(Br)cc(/C=C2/C(=O)N(c3ccccc3)N=C2C)cc1OC`, for which the displacement turned out to be -0.6%. As to `CCn1cc(C(=O)NN)c(=O)c2cc(Br)ccc21`, the displacement is 20.2%. As to `CN1CCN(c2ccc3c4c(cccc24)C(=O)c2ccccc2-3)CC1`, the displacement is 2.9%.

`CCCC1CCc2nc3ccccc3c(C(=O)O)c2C1` (centres undefined): the displacement is -10.4%.

Consider `Cc1cccnc1NC(=O)Nc1ccc(F)cc1`, for which the displacement came out at 0.2%. The result for `CCCCOC(=O)c1ccc(NC(=O)COc2ccc3c(C)cc(=O)oc3c2)cc1` reads 28.5%; that for `CCN1C(=O)N(CC)C2C1N(COC(C)=O)C(=O)N2COC(C)=O` (centres undefined), 1.5%. With `O=C1NC(=O)/C(=C/c2cccnc2)S1`, the displacement is 12%. With `COc1cccc(CN2CCN(Cc3cc(OC)ccc3OC)CC2)c1`, the displacement is -9%.

As to `CC(C)NC(=O)C12CC3CC(C1)CC(C(=O)NC(C)C)(C3)C2`, the displacement was determined as 1.3%. `O=C1C(=Cc2ccc(Sc3ccccc3)o2)C(=O)c2ccccc21`: the displacement amounted to 163%. In the case of `CCC1=NN2C(=N)/C(=C/c3ccc(-c4ccc(F)c(Cl)c4)o3)C(=O)N=C2S1`, the displacement is -0.2%. The result for `Cc1sc(NC(=O)c2ccc(Br)o2)c(C(N)=O)c1C` reads 10%; that for `Cc1cc(C)cc(N2C(=O)NC(=O)/C(=C\c3ccc([N+](=O)[O-])o3)C2=O)c1`, -3.8%. Regarding `O=C1C(=O)N(c2cccc(Br)c2)C(c2ccccc2)/C1=C(/O)c1ccccc1` (centres undefined), the displacement was 12%. The result for `O=C(NC(=S)Nc1ccc2oc3ccccc3c2c1)c1ccccc1` reads 91.8%. For the compound `O=C1NN(c2ccccc2)C(=O)/C1=C/c1ccc(-c2ccc(F)cc2)o1`, the displacement is 8.1%. Take `COc1ccc2noc3c2c1C(=O)c1ccccc1-3`: the displacement worked out at 127%. Take `O=C(COc1ccccc1Cl)NNC(=O)c1ccccn1`: the displacement was -13%. With `O=C(O)c1cccc(-c2ccc(C=C3C(=O)c4ccccc4C3=O)o2)c1`, the displacement was determined as -2.7%.

Take `COc1ccc(Cl)cc1N(CC(=O)N1CCCCC1)S(=O)(=O)c1ccc(C)c([N+](=O)[O-])c1`: the displacement came out at 2.3%. As for `COC(=O)c1ccccc1NC(=O)CSc1nc2ccc(N3C(=O)c4ccccc4C3=O)cc2s1`, the displacement worked out at 3.2%. As for `Cc1cccc(OCCOc2ccccc2/C=C2/SC(=S)N(C)C2=O)c1`, the displacement stood at -0.4%. The result for `COc1cccc(C(=O)Nc2ccc(-c3nc4ccccc4o3)c(O)c2)c1` reads -23.2%; that for `CCOC(=O)c1ccc2c3c(onc13)-c1ccccc1C2=O`, 120%.

For the compound `O=c1oc(-c2ccco2)nc2ccccc12`, the displacement was 15.9%. As for `CC(C)C(=O)Nc1ccc(Cl)cc1C(=O)O`, the displacement amounted to 8.1%. `O=S(=O)(c1ccc2ccccc2c1)N(CC(O)CN1CCOCC1)c1ccccc1` (centres undefined): the displacement turned out to be -0.7%. The result for `CCOc1c(I)cc(/C=C2\C(=O)ON=C2c2ccccc2)cc1OC` reads 3.5%. Take `COc1ccc2nc(Nc3nc(C)cc(-c4ccccc4)n3)nc(C)c2c1`: the displacement was determined as -14.2%. The result for `CC(C)c1ccccc1OCCCN1CCOCC1` reads -6%; that for `NS(=O)(=O)c1ccc(NC(=O)COc2ccc3ccccc3c2)cc1`, 3%.

On to `Cc1ccc(N(CC(=O)NC(C)c2ccccc2)S(C)(=O)=O)cc1Cl` (centres undefined), for which the displacement was found to be -1.3%. On to `O=C(O)CCCCCN1C(=O)C(=O)/C(=C(/O)c2ccccc2)C1c1cccc(F)c1` (centres undefined), for which the displacement amounted to -11.9%. Turning to `CN(C)/C=C/C=C1C(=O)OC(C)(C)OC1=O`, the displacement amounted to 0.3%. For the compound `Cn1c(=O)c(N)c2c3c(cccc31)C(=O)c1ccccc1-2`, the displacement worked out at 154%. Turning to `COc1ccc(/C=C2\C=C(c3ccc(C)cc3)OC2=O)cc1C`, the displacement was 10.4%.

As to `O=C1CCCC2=C1C(c1ccc([N+](=O)[O-])cc1)C1=C(CCCC1=O)N2c1ccc(Cl)cc1`, the displacement is 17.8%.

Turning to `COc1cc2nc(-c3ccc([N+](=O)[O-])cc3)oc(=O)c2cc1OC`, the displacement came to 78%. The result for `CCCOc1ccc(N2C(=O)CC(NCCNc3ccc([N+](=O)[O-])cn3)C2=O)cc1` (centres undefined) reads -1.7%; that for `CCOC(=O)c1c(NC(=O)C(Cl)(Cl)Cl)sc2c1CCC2`, -3.5%; that for `COc1ccc(/C=C2\C=C(c3ccc(C)cc3)OC2=O)cc1[N+](=O)[O-]`, 6.6%. The result for `COCCCNC(=O)c1ccc(C(=O)NCCCOC)cc1` reads -6.5%.

Take `CC1=C(C(=O)Nc2ccc(Cl)cc2)C(c2ccc([N+](=O)[O-])cc2)NC(=S)N1` (centres undefined): the displacement was found to be 4.6%. Regarding `CC(=O)NC1=NC(=O)/C(=C/c2ccc(C)cc2)S1`, the displacement is 118%. Take `N/C(=N/N=C/c1ccc2c(c1)OCO2)c1ccccn1`: the displacement turned out to be -7.7%.

As to `COc1ccc(-c2cc(C(F)(F)F)n3ncc(C(=O)N4CCOCC4)c3n2)cc1OC`, the displacement amounted to 5.2%. With `Cc1[nH]c(=O)c(C(=O)/C=C/c2cccs2)c2c1CCCC2`, the displacement was 119%. For `COc1cccc(/C=C2/N=C(c3ccc(NC(C)=O)cc3)OC2=O)c1`, the displacement is 33.2%. The result for `COc1ccc(Br)cc1C(=O)Nc1cccc(-c2nc3cc(C)ccc3o2)c1C` reads 20.2%; that for `CC(=O)NCCc1c(C)n(Cc2ccccc2)c2ccccc12`, 20.2%; that for `Cc1cc(-c2ccccc2)sc1/C(O)=C/c1nc2ccccc2[nH]c1=O`, 112%. The result for `Cc1cc(Nc2ccccc2)nn1C(=O)c1ccc(Cl)cc1` reads -10.9%. On to `CC(C)(C)OC(=O)COc1ccc2cc(-c3nc4ccccc4s3)c(=O)oc2c1`, for which the displacement stood at 92%. For the compound `O=C(O)c1cc(C(=O)O)cc(N2C(=O)c3ccc(Oc4cccc([N+](=O)[O-])c4)cc3C2=O)c1`, the displacement was 3.2%. Take `CN1CCN(CCOCCOc2ccccc2)CC1`: the displacement was -7.9%. The result for `COc1ccc(S(=O)(=O)N(CC(=O)Nc2ccc(C)c(C)c2)c2ccc(C)cc2)cc1OC` reads 17.2%. The result for `COc1cc(C2NC(=O)c3c(sc4c3CCN(C)C4)N2)cc(OC)c1OC` (centres undefined) reads 3.2%; that for `O=C(Nc1ccc(-c2nc3ncccc3o2)cc1)c1cccc(OCc2ccccc2)c1`, 110%; that for `O=C(CCc1ccccc1)Nc1ccc(Br)cc1`, 9.1%.

Regarding `CCN1CCc2c(sc(NC(=O)Nc3ccc(Cl)cc3)c2C(N)=O)C1`, the displacement is 21.3%. Turning to `CC(C)OC(=O)c1ccc(NC(=O)c2cccc(Br)c2)cc1`, the displacement amounted to 69.2%.

`COC(=O)COc1ccc2c(=O)c(Oc3ccc(C(C)(C)C)cc3)coc2c1`: the displacement is 8%.

As to `COc1cc(/C=C2/C(=O)NC(=O)N(c3ccccc3C)C2=O)ccc1OCCOc1ccccc1`, the displacement is 69.3%. For `COc1ccccc1C(=O)Nc1ccc2oc(-c3ccncc3)nc2c1`, the displacement amounted to 135%. For the compound `COc1ccc(-c2ccc(/C=C/C(=O)c3cc4ccccc4o3)o2)cc1`, the displacement came to -52.6%. As for `O=C(Oc1ccc(Cl)cc1)c1cccc(S(=O)(=O)N2CCOCC2)c1`, the displacement was -8.4%. Turning to `O=C(CCCN1C(=O)/C(=C\c2ccc(F)cc2)SC1=S)Nc1cc([N+](=O)[O-])ccc1O`, the displacement was found to be 114%. For the compound `Cc1cc(Cl)ccc1OCC(=O)NCC1CCCO1` (centres undefined), the displacement was 1.4%. The result for `COc1ccc(OC)c(/C=C2/SC(=S)N(c3ccccc3OC)C2=O)c1` reads -0.9%. Regarding `CCOc1ccccc1/C=C1/SC(NC(C)=O)=NC1=O`, the displacement was 12.9%. The result for `CNc1cc([N+](=O)[O-])ccc1N/C=C\C(=O)c1ccc2ccccc2c1` reads 14.1%; that for `CC1=NNC(=O)C1CC(=O)N/N=C/c1ccc(O)cc1` (centres undefined), -5.3%; that for `O=c1/c(=C\c2cccc(OS(=O)(=O)c3cccc([N+](=O)[O-])c3)c2)sc2nc3ccccc3n12`, 101%.

For the compound `CC(=O)c1cc(F)c(N2CCN(C(=O)c3cccs3)CC2)cc1C`, the displacement was 80%.
